The values below come from PubChem BioAssay (Tox21).

Unmarked numbers belong to inactive results. Records with an inconclusive call do not appear. The source made the active and inactive calls. Unless noted, calls follow the shape of the dose curve; as a rule, active = well fitted curve in the direction sought with a large enough effect in the repeat runs; inconclusive = weak or mixed curves; inactive = no such curve, though single readings can be large; an effect the other way counts as inactive or inconclusive.

Assay [1] can be described thus: qHTS assay to test for compound auto fluorescence at 535 nm (green) in HEK293 cells (AID 720680). In general terms: In qHTS, concentration-response curves come from the screen itself.
Assay [2] can be described thus: qHTS assay to test for compound auto fluorescence at 460 nm (blue) in HEK293 cell free culture (AID 720681). A digest of the protocol:
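Test compounds were pinned into cell-free culture medium (DMEM with 10% FBS) and fluorescence was read directly at Ex/Em 405/460 nm. Signals were expressed as fluorescence equivalents of triamterene, with DMSO vehicle as control.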

The nature of assay [3]: qHTS assay to test for compound auto fluorescence at 535 nm (green) in HEK293 cell free culture (AID 720682). The gist of the method:
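Green-label autofluorescence (485 nm excitation, 535 nm emission) measured on compound added to cell-free culture medium (DMEM, 10% FBS). Output is expressed relative to fluorescein.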

The nature of assay [4]: qHTS assay to test for compound auto fluorescence at 590 nm (red) in HEK293 cell free culture (AID 720683). The gist of the method: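 Tox21 10K library compounds were pinned into cell-free DMEM with 10% FBS and fluorescence was read at excitation 540 nm. Activity is expressed as Rose Bengal sodium equivalency.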
Assay [5] is described as follows: qHTS assay to test for compound auto fluorescence at 590 nm (red) in HepG2 cell free culture (AID 720684). The gist of the method:
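Red fluorescence (540 nm excitation, 590 nm emission) was measured after compound transfer into cell-free MEM supplemented with 10% FBS. Values are equivalencies against Rose Bengal sodium.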

A short description of assay [6]: qHTS assay to test for compound auto fluorescence at 460 nm (blue) in HepG2 cell free culture (AID 720685). The gist of the method: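 Compound (23 nL) or DMSO pinned into cell-free MEM with 10% FBS; blue fluorescence read at 405/460 nm excitation/emission, expressed as auto-fluorescence equivalency to triamterene.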
The nature of assay [7]: qHTS assay to test for compound auto fluorescence at 535 nm (green) in HepG2 cell free culture (AID 720686).
Assay [8] in a line: qHTS assay to test for compound auto fluorescence at 460 nm (blue) in HepG2 cells (AID 720687). A digest of the protocol: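 Cells (2,000/well in MEM with 10% FBS) attached overnight at 37 C, then were exposed to compound or DMSO for 1 hr at 37 C, 5% CO2. Fluorescence read at Ex/Em 405/460 nm, expressed as triamterene-equivalent signal.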
Assay [9] deals with Glucocorticoid receptor (Homo sapiens) (UniProt P04150). Kind of assay: qHTS assay to identify small molecule agonists of the glucocorticoid receptor (GR) signaling pathway (AID 720691; active = well fitted activation curve with a large enough effect in the signal ratio in the repeat runs, not every such curve was filed as active; the % refers to the signal ratio). The gist of the method: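 Agonist mode in a HeLa line carrying a GRE-controlled beta-lactamase reporter. Compounds act for 18 h at 37 C before a 2 h room-temperature FRET substrate step and fluorescence reading.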
Sequence of Glucocorticoid receptor (Homo sapiens) (P04150 whole entry, looked up): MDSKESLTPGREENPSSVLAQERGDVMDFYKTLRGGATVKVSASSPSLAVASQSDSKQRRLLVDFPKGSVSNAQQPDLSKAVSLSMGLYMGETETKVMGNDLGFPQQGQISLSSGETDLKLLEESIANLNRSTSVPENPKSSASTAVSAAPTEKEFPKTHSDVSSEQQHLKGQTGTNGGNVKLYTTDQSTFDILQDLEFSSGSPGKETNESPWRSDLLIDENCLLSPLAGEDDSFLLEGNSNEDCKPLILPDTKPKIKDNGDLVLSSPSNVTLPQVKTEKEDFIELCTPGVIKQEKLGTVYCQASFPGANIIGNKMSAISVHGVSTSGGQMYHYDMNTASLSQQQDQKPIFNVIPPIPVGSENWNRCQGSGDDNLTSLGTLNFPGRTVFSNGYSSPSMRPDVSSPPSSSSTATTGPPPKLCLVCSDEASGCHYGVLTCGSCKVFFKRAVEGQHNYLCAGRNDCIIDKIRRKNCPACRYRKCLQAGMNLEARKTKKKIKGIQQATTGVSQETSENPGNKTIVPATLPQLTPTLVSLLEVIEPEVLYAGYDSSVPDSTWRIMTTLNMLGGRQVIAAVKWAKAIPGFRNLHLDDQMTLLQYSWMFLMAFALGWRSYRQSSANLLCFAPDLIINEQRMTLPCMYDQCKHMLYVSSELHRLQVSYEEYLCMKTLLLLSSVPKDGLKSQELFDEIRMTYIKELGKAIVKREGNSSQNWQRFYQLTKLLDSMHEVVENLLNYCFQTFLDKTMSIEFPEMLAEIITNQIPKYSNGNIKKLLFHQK

A short description of assay [10]: qHTS assay to identify small molecule antagonists of the glucocorticoid receptor (GR) signaling pathway - cell viability counter screen (AID 720693). Also: nearly all actives have a fitted effect of over 55% in size.
Assay [11] is described as follows: qHTS assay for identifying genotoxic compounds that show differential cytotoxicity against isogenic chicken DT40 cell lines with known DNA damage response pathways - wild type cell line (AID 743012). Also: nearly all actives have a fitted effect of over 60% in size. A digest of the protocol: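 Cells (DT40 wild type, 300/well) are treated with DMSO-dissolved compounds after a ~0.5 h pre-incubation and kept 40 h at 37 C/5% CO2. Viability is then measured by CellTiter-Glo luminescence following 30 min at room temperature.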

The nature of assay [12]: qHTS assay for identifying genotoxic compounds that show differential cytotoxicity against isogenic chicken DT40 cell lines with known DNA damage response pathways - Rad54/Ku70 mutant cell line (AID 743015). Also: nearly all actives have a fitted effect of over 60% in size.
A short description of assay [13]: qHTS assay to identify small molecule antagonists of the androgen receptor (AR) signaling pathway - cell viability counter screen (AID 743033; also: nearly all actives have a fitted effect of over 45% in size).
Assay [14] is described as follows: qHTS assay to identify small molecule antagonists of the androgen receptor (AR) signaling pathway using the MDA cell line - cell viability counter screen (AID 743041; also: nearly all actives have a fitted effect of over 45% in size). The gist of the method: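 MDA-kb2 AR-luc human breast carcinoma cells (MMTV-luciferase, AR/GR responsive) were treated with compounds plus R1881 agonist for 16 h at 37 °C. Viability was read as CellTiter-Fluor fluorescence in the same wells as the reporter assay.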

Assay [15] is described as follows: qHTS assay to identify small molecule antagonists of the thyroid receptor (TR) signaling pathway - cell viability counter screen (AID 743064). Also: nearly all actives have a fitted effect of over 50% in size. The gist of the method: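 GH3.TRE-Luc rat pituitary cells dosed after 4 hr plating, co-stimulated with T3 at 1 nM final, incubated 23.5 h at 37 C. Viability measured in the same wells by CellTiter-Fluor fluorescence after 30 min further at 37 C.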

The target of assay [16] is Glucocorticoid receptor (Homo sapiens) (UniProt P04150). Kind of assay: qHTS assay to identify small molecule antagonists of the glucocorticoid receptor (GR) signaling pathway (AID 720692; active = well fitted inhibition curve with a large enough effect in the signal ratio in the repeat runs, not every such curve was filed as active; the % refers to the signal ratio). The gist of the method: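 Cells plated, rested 4 h at 37 C/5% CO2; compounds in DMSO pin-transferred; dexamethasone added to 5 nM final; 18 h at 37 C; B/G FRET substrate added, 2 h room temperature; fluorescence measured.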

Assay [17] can be described thus: qHTS assay for identifying genotoxic compounds that show differential cytotoxicity against isogenic chicken DT40 cell lines with known DNA damage response pathways - Rev3 mutant cell line (AID 743014). Also: nearly all actives have a fitted effect of over 55% in size. Also: potency is read from the fitted curve at half-maximal effect.
Assay [18] addresses Androgen receptor (Homo sapiens) (UniProt P10275). As to the kind of experiment: qHTS assay to identify small molecule agonists of the androgen receptor (AR) signaling pathway using the MDA cell line (AID 743040; also: nearly all actives have a fitted effect of over 20% in size). The gist of the method: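 MDA-kb2 breast carcinoma cells stably carrying an MMTV-driven luciferase reporter (AR- and GR-responsive) were seeded and held 5 h at 37C, 0% CO2, then exposed to compounds in DMSO for 16 h. Luminescence was read 30 min after ONE-Glo addition.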

Assay [19] has the same target. As to the kind of experiment: qHTS assay to identify small molecule antagonists of the androgen receptor (AR) signaling pathway using the MDA cell line (AID 743042; also: nearly all actives have a fitted effect of over 55% in size). The gist of the method:
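MDA-kb2 cells (human breast carcinoma, stably carrying an MMTV-luciferase reporter responsive to AR and GR) were plated at 3,000 cells/well and preincubated 5 hr at 37C, then given compound plus R1881 agonist for 16 h. ONE-Glo luminescence was read.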
% is scaled to controls: 0 for no effect and ±100 for the full control effect.

Sequence of Androgen receptor (Homo sapiens) (P10275 whole entry, looked up): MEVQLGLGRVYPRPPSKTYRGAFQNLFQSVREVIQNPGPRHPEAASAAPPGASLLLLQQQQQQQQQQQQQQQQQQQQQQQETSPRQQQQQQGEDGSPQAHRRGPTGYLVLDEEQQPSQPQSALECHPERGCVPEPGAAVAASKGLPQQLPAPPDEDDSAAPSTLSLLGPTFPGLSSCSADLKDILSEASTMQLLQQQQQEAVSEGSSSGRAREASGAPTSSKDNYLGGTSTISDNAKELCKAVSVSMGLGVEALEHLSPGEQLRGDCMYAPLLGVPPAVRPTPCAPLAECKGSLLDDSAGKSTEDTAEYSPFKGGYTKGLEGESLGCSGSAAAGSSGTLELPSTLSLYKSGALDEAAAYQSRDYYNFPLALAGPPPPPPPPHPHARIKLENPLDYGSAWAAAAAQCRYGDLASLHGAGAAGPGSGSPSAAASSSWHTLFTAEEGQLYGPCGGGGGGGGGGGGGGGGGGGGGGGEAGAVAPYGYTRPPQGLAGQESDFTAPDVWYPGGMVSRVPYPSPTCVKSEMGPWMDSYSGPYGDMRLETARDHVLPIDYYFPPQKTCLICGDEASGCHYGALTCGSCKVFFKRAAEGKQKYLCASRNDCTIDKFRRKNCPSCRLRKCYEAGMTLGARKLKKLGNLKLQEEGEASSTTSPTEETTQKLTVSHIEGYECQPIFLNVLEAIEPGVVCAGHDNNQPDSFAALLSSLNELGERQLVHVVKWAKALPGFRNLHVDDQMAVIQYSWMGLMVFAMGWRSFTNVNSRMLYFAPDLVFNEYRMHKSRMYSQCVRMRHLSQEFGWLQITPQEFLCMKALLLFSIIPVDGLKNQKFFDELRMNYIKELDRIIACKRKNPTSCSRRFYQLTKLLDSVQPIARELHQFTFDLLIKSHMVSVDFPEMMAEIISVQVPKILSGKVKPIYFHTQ

As to `c1ccc(CN(Cc2ccccc2)Cc2ccccc2)cc1`, the call in assay [1], in [3], in assay [4], in assay [5], in [6] and in assay [7] was inactive. For the same molecule, in assay [8], the molecule was called inactive. Besides, the Potency result in assay [2], in assay [9], in assay [10], in assay [11], in assay [12] and in assay [13] was “inactive” each time. In addition, the Potency entry in assay [14] and in [15] was “inactive” throughout.

Turning to `O=c1c2ccccc2oc2ccccc12`, the outcome in assay [1], in assay [3], in assay [4], in [5], in assay [6] and in assay [7] was inactive. Also, in assay [8], the molecule was classed as inactive. For the same molecule, the Potency entry in assay [2], in assay [9], in assay [16], in [10], in assay [12] and in assay [13] was “inactive” throughout. Besides, the Potency result in assay [14] is “inactive”. The Potency in [17] is 61.1 µM (active).

Consider `Nc1ncnc2c1ncn2[C@@H]1O[C@H](CO)[C@@H](O)[C@H]1O`, for which the molecule was classed as inactive in assay [1], in assay [3], in assay [4], in assay [5], in assay [6] and in assay [7]. The call in [8] was inactive. The Potency entry in assay [2], in [9], in [10], in [11], in assay [17] and in [14] was “inactive” each time. Besides, in assay [15], the Potency result is “inactive”.

On to `CC(=O)Oc1cccc2c1C(=O)c1c(OC(C)=O)cc(C(=O)O)cc1C2=O`, for which the molecule was called inactive in assay [1], in [3], in [4], in assay [5], in [6] and in assay [7]. Also, the result in assay [8] and in assay [18] was inactive. In addition, the Potency result in assay [2], in assay [16], in assay [10], in [11], in assay [17] and in [12] was “inactive” each time. The Potency entry in [13] and in [19] was “inactive” throughout.

On to `CCC(CC)C(=O)O`, for which the molecule was called inactive in [1], in assay [3], in assay [4], in assay [5], in assay [6] and in [7]. Also, the molecule was called inactive in [8]. The Potency entry in [2], in assay [9], in assay [16], in [10], in assay [17] and in assay [12] was “inactive” in each case. The Potency result in assay [14] and in assay [15] was “inactive” each time.

Turning to `C=C[Si]1(C)O[Si](C)(C=C)O[Si](C)(C=C)O[Si](C)(C=C)O1` (centres undefined), the result in [1], in [3], in assay [4], in [5], in [6] and in assay [7] was inactive. The outcome in [8] was inactive. Moreover, the Potency result in assay [2], in assay [9], in [16], in assay [10], in assay [13] and in assay [14] was “inactive” each time. For the same molecule, the Potency entry in assay [15] was “inactive”.

With `c1ccc(-c2ccc(-c3ccccc3)cc2)cc1`, in assay [1], the fluorescence, % of fluorescein is 0.0075% [at 18.6 µM]. Moreover, the fluorescence, % of fluorescent control in [2] was -0.0624% [at 18.6 µM]; in [4], -0.201% [at 18.6 µM]; in assay [6], 0.0163% [at 18.6 µM]; in assay [8] it was -0.024% [at 18.6 µM]. Further, the activity change in assay [3] is -0.0551% [at 18.6 µM]. The fluorescence, % of Rose Bengal in assay [5] is -0.0264% [at 18.6 µM]. In addition, in assay [7], the fluorescence, % of fluorescein control was -0.0394% [at 18.6 µM]. In addition, the Potency entry in assay [9], in [16], in assay [10], in [17], in assay [12] and in assay [13] was “inactive” each time. Also, the Potency entry in [14] and in assay [15] was “inactive” each time.

In the case of `CO[C@@H]1COCC[C@@H]1N[C@@H]1CC[C@@](C(=O)N2CCc3ncc(C(F)(F)F)cc3C2)(C(C)C)C1`, the call in [1], in assay [3], in assay [4], in [5], in assay [6] and in assay [7] was inactive. For the same molecule, the outcome in assay [8] was inactive. The Potency entry in assay [2], in [9], in assay [16], in assay [10], in assay [13] and in assay [14] was “inactive” throughout. The Potency result in [15] was “inactive”.

For the molecule `O=C1c2ccccc2C(=O)c2c1ccc(O)c2O`, the call in assay [1], in [3], in assay [4], in assay [5], in [6] and in [7] was inactive. In assay [8], the molecule was called inactive. In addition, the Potency entry in [2], in [9], in assay [10], in [11], in assay [17] and in [12] was “inactive” in each case. Moreover, the Potency result in assay [13] and in assay [15] was “inactive” each time.
